We go through 22 molecules from PubChem BioAssay (EPA / NIEHS).

Results filed as inconclusive are left out. Active and inactive are the calls of the source. How the source made its calls: active means hit-call score of the fitted dose curve at least 0.9, where 1 is the maximum; inconclusive means response in the unintended direction; inactive means score below 0.9.

The target in the first experiment is Estrogen-related receptor gamma (Homo sapiens) (UniProt P62508). As to the kind of experiment: ATG_ERRg_TRANS: Attagene TRANS-FACTORIAL HepG2 Assay for human Estrogen-Related Receptor gamma (ERRg) (AID 2282977).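 Further: hits increase reporter signal over DMSO so potencies reflect activators.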 The following applies: HepG2 Attagene TRANS reporter, ERRg transactivation. The method in brief: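 HepG2 cells transiently transfected with multiplexed GAL4-UAS reporter units driven by chimeric NR-Gal4 proteins; 24 h exposure. Reporter mRNA quantified by RT-PCR, fluorescent labelling, HpaI digestion and capillary electrophoresis; gain of signal vs DMSO.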
Sequence of Estrogen-related receptor gamma (Homo sapiens) (P62508 whole entry, looked up, the tested form may be a part): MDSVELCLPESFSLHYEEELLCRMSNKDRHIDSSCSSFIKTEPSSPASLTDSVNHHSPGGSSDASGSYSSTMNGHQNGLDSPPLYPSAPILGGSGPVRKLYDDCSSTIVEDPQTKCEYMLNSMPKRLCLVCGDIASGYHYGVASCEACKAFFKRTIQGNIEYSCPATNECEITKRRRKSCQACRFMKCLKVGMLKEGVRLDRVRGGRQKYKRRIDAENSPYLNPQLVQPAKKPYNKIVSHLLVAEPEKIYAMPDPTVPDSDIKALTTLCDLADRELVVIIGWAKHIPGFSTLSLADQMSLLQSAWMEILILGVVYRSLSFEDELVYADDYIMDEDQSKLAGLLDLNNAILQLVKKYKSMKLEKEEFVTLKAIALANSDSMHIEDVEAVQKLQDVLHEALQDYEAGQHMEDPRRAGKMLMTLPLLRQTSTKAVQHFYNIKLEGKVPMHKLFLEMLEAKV
As to `O=c1c(O)c(-c2ccc(O)cc2)oc2cc(O)cc(O)c12`, the outcome was inactive. `CC(C)(C)C1=CC(=O)C(C(C)(C)C)=CC1=O`: the result was inactive. Consider `CCCCOC(=O)CCCCCCCC(=O)OCCCC`, for which the outcome was inactive. On to `CC(C)(N=C=O)c1cccc(C(C)(C)N=C=O)c1`, for which the result was inactive.

Consider `CN(C)c1ccncc1`, for which the molecule was classed as inactive.

For `CN(C)CCOC(C)(c1ccccc1)c1ccccn1` (centres undefined), the outcome was inactive. Turning to `CC(=O)OCCCc1ccccc1`, the outcome was inactive. On the same count and under the same terms, with `CC/C=C\CC/C=C/CO` the entry was “inactive”; with `CC(C)CCCCCCc1ccc(OCCOCCO)cc1`, “inactive”; with `C/C=C(\C)C(=O)OCCc1ccccc1`, “inactive”.

In the next experiment the target is Glucocorticoid receptor (Homo sapiens) (UniProt P04150). Put plainly: ATG_GR_TRANS: Attagene TRANS-FACTORIAL HepG2 Assay for human Glucocorticoid Receptor (GR) (AID 2282978).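 Further: activators score as hits since higher reporter transcript over DMSO is fitted.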 Particulars: HepG2 Attagene TRANS GR reporter, mRNA transcription. The method, boiled down: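 HepG2 cells transiently transfected with multiplexed reporter units in which chimeric NR-GAL4 proteins drive GAL4-UAS reporters; 24 h compound exposure. Reporter mRNA measured by RT-PCR, 6-FAM labelling, HpaI digestion and capillary electrophoresis; gain-of-signal fitted versus DMSO.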
Sequence of Glucocorticoid receptor (Homo sapiens) (P04150 whole entry, looked up, the tested form may be a part): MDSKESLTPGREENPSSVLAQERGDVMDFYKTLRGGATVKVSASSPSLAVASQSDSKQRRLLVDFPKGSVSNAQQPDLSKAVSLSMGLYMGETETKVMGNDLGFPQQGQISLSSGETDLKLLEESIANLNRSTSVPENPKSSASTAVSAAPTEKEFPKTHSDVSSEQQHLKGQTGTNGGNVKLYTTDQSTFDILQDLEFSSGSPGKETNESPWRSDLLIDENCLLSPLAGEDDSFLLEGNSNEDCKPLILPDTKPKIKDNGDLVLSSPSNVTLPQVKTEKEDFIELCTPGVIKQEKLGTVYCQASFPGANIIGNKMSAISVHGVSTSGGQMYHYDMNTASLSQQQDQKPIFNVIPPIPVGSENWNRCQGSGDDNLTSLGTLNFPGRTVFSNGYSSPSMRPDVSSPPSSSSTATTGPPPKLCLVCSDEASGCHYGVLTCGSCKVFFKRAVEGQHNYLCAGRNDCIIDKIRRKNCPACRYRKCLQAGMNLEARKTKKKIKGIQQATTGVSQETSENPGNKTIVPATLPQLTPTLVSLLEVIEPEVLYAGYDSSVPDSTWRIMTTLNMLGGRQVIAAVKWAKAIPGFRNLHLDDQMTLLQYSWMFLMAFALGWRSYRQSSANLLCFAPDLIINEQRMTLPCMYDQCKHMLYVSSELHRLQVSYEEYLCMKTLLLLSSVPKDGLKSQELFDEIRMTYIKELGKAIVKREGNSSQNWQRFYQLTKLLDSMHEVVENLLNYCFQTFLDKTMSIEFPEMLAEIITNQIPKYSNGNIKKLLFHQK
With `Nc1ccn([C@H]2CS[C@@H](CO)O2)c(=O)n1`, the molecule was called inactive.

`Cc1cc(C)nc(NS(=O)(=O)c2ccc(N)cc2)n1`: the outcome was inactive. Take `CC1=CC[C@@]23C[C@@H]1C(C)(C)[C@@H]2CC[C@H]3C`: the call was inactive. Same read-out and setting: under `CC(C)(N=C=O)c1cccc(C(C)(C)N=C=O)c1` stands “inactive”; under `CCCCCCC(C)(C)S`, “inactive”; under `C=CCN(CC=C)CC=C`, “inactive”. Turning to `OCCCCC(O)CO` (centres undefined), the molecule was classed as inactive.

Take `CC1(C)C2=CCCC(C)(C)[C@]23CC[C@H]1C3`: the result was inactive. As for `CC1(C)C(=O)N(Cl)C(=O)N1Br`, the molecule was classed as inactive. `CCC(=O)O[C@@H]1C[C@H]2CC[C@]1(C)C2(C)C`: the molecule was called inactive. Take `Cc1cc(CCC(=O)OCCOCCOCCOC(=O)CCc2cc(C)c(O)c(C(C)(C)C)c2)cc(C(C)(C)C)c1O`: the molecule was classed as inactive. With `CC(CN=Cc1ccccc1O)N=Cc1ccccc1O` (centres undefined), the result was inactive.

As for `C/C=C(\C)C(=O)OCCc1ccccc1`, the call was inactive. On to `Nc1ccccc1[N+](=O)[O-]`, for which the result was inactive.
